Bioassay records as filed in PubChem BioAssay.
Hits are enriched below; roughly 22% of the tested compounds scored in any of these assays.
CHX counter: counter-screen hit for Shiga toxin inhibitors, cycloheximide. AID 2314. hit rate 12% among 300,000. max response, %. cell reporter, cycloheximide protein synthesis inhibition counterscreen; in the data active = max response mostly above about 13%, no sharp cut-off; inactive = mostly below about 14%; also: read at 38.3 µM for the half of the compounds with a filed dose
LmPK inhibitor: inhibitors of Leishmania mexicana pyruvate kinase; Q27686; purified LmPK, Kinase-Glo ATP luminescence, 1 h; Potency, µM (doses to about 57.5 µM), hits mostly inhibitors; hit rate 0.37% among 290,000
Target sequence (Q27686 whole entry, looked up): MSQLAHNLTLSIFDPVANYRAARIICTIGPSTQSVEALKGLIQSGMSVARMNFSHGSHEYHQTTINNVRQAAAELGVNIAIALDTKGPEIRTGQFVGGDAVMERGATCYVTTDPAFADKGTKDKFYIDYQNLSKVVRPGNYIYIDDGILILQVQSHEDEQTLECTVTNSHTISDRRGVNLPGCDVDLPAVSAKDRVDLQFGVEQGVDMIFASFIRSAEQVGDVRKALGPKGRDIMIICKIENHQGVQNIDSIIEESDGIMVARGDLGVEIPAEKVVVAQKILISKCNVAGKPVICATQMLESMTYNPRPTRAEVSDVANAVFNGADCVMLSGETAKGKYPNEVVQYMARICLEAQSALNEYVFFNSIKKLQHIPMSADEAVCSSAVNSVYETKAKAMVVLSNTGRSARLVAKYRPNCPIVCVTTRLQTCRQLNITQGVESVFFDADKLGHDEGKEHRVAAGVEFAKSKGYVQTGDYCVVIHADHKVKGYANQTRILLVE
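qHTS format; LmPK 0.1 nM; substrates PEP 0.5 mM and ADP 0.1 mM. One-hour room-temperature incubation, then coupled luciferase luminescence; 0.5 nM enzyme wells mark activation.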
Pf growth 48h: P. falciparum growth inhibition at 48 hours (one generation) | P. falciparum luciferase growth in erythrocytes, 48 h | hit rate 5.9% among 310,000 | Potency, µM (top dose mostly 28.7 µM), actives largely listed as inhibitors | AID 504832
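Luciferase-expressing P. falciparum in infected erythrocytes (2% hematocrit, 0.1% parasitemia final) in RPMI 1640/0.5% Albumax were exposed to compound for 48 hours at 37 C, 5% CO2; growth read as luminescence.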
Shiga inhibitor: Shiga toxin inhibition. Vero cells, Shiga toxin protein synthesis inhibition reporter. inhibition, % at 38.7 µM. hit rate 9.2% among 290,000. AID 2315; in the data active = inhibition mostly above about 28%, no sharp cut-off; inactive = mostly below about 43%
Pf growth 96h: P. falciparum growth inhibition at 96 hours; hit rate 6.9% among 320,000; AID 504834; Potency, µM (top dose mostly 28.7 µM), actives largely listed as inhibitors; P. falciparum luciferase reporter growth, 96 h
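P. falciparum expressing integrated firefly luciferase grown in erythrocytes (2% hematocrit, 0.05% parasitemia final) with compounds for 96 hours at 37 C, 5% CO2. Growth inhibition read as loss of luminescence after adding luciferase detection reagent.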
Of the large screens only hits and unclear results are named; the others gave an inactive call. Unless noted, calls follow the shape of the dose curve; as a rule, active = well fitted inhibition curve with a large enough effect; inconclusive = small, poorly fitted or top-dose-only effect, or another doubt; inactive = no such curve, though single readings can be large or run the other way.

N#Cc1ccc(/C=C/C(=O)c2ccco2)cc1	none
O=C(CSc1nc2ccc(S(=O)(=O)N3CCOCC3)cc2[nH]1)N1CCOCC1	Pf growth 96h 1.85µM (no result: Pf growth 48h)
C[C@@H](O)[C@@H]1C(=O)N2C(C(=O)O)=C([C@H]3CCCO3)S[C@H]12	none (no result: CHX counter, LmPK inhibitor, Shiga inhibitor)
COc1ccc(CN2C(=O)c3ccccc3C2=O)cc1C(=O)N(C)CC(=O)Nc1ccc(F)cc1	none (no result: CHX counter, LmPK inhibitor, Shiga inhibitor)
C=CCOc1ccc2c(OC)c3ccoc3nc2c1OC	CHX counter 26, Shiga inhibitor 39, Pf growth 96h inconclusive
CC(NC(=S)NCCCN1CCOCC1)C12CC3CC(CC(C3)C1)C2 (centres undefined)	Pf growth 96h inconclusive
Cc1cc2oc(C(=O)Nc3ccc(S(=O)(=O)N4CCCC(C)C4)cc3)cc(=O)c2cc1Cl (centres undefined)	Pf growth 48h 13.1µM, Pf growth 96h inconclusive
O=C(COC(=O)C12CC3CC(CC(C3)C1)C2)Nc1nccs1	none
COc1ccc(/C=C2/C(=O)N(c3nc4ccccc4s3)N=C2CSc2ccc(Cl)cc2)cc1	CHX counter 13.5
CSc1ccccc1C(=O)NCC(c1ccco1)N1CCCCC1 (centres undefined)	Pf growth 96h inconclusive
COc1cc(C2CC(=O)Oc3cc(C)c(Cl)cc32)cc(OC)c1OC (centres undefined)	none (no result: LmPK inhibitor, Pf growth 48h, Pf growth 96h)
CCCCN1C(C)=CC(=C2C(=O)c3ccccc3C2=O)C=C1C	none
CC(=O)Nc1cccc(NC(=O)CSc2nnc(Cc3cccn3C)n2-c2ccc(C)cc2)c1	Pf growth 48h inconclusive, Pf growth 96h 4.15µM
COc1ccc(NC(=O)Nc2ccccc2)cc1S(=O)(=O)N1CCCCC1	Pf growth 48h inconclusive
COc1ccc2c(Cl)c(C(=O)NC3CCS(=O)(=O)C3)sc2c1 (centres undefined)	CHX counter 20, Shiga inhibitor 36
CC1CN(C(=O)Nc2ccc(F)cc2F)CC(C)O1 (centres undefined)	none
Cc1ccsc1/C=N/NC(=O)CNC(=O)c1ccccc1	none
CCOc1ccc(-c2noc(-c3cccnc3)n2)cc1OC	CHX counter 15, Pf growth 96h 9.3µM
COc1cc(C(=O)NCCOc2ccccc2)cc(OC)c1OC	Pf growth 96h inconclusive
CC[C@@]12C(=O)N(c3cccc(Br)c3)C(=O)N1[C@H](c1ccc(Br)cc1)[C@@H]1C(=O)N(C(C)(C)C)C(=O)[C@@H]12	Pf growth 48h 10.4µM, Pf growth 96h 4.65µM (no result: CHX counter, LmPK inhibitor, Shiga inhibitor)
Cc1ccc(Nc2nc(C3CC3)cs2)cc1	CHX counter 33.2, Shiga inhibitor 52.5
CCOC(=O)C1CCN(C(=O)c2ccc3c(=O)n4nc(Nc5cc(C)ccc5C)sc4nc3c2)CC1	Pf growth 48h inconclusive, Pf growth 96h 2.9µM
CCCCn1c(N)c(N(CCOC)C(=O)CSc2n[nH]c(-c3ccc(OC)cc3)n2)c(=O)[nH]c1=O	none
COC(=O)N/N=C/c1cc(N=Nc2ccccc2)ccc1O	CHX counter 24.8, Pf growth 48h inconclusive, Pf growth 96h inconclusive
COc1ccc(OCC(=O)NNc2nc3ccccc3s2)cc1	CHX counter 44, Shiga inhibitor 77
CC1(C)CC(O)C(C(O)c2cccc([N+](=O)[O-])c2)C(C)(C)N1 (centres undefined)	none
CC(C)NCC(O)COc1ccc2c(c1)CCC2 (centres undefined)	CHX counter 32, Shiga inhibitor 110
Cc1ccc(/C=C/C(=O)N2CCCN(C(=O)/C=C/c3ccc(C)cc3)CC2)cc1	CHX counter 16.3, Pf growth 96h inconclusive
COc1ccc(NS(=O)(=O)c2ccc(N3CCCC3)c(NC(=S)Nc3cccc(S(=O)(=O)N(C)C)c3)c2)cc1	CHX counter 33, Pf growth 48h inconclusive, Shiga inhibitor 63, Pf growth 96h inconclusive
COc1ccc(C(=O)CN2C(=O)NC3(CCCc4ccccc43)C2=O)cc1 (centres undefined)	Pf growth 48h inconclusive, Pf growth 96h 10µM (no result: CHX counter, LmPK inhibitor, Shiga inhibitor)
CCCCNC(=O)NNC(=O)COc1cccc(C)c1C	none
O=C(CCc1nnc(CCCc2ccccc2)o1)NCCCC1CCCC1	CHX counter 40.7, Shiga inhibitor 119.7
CCCCC(CC)CNC(=O)C(Cc1ccccc1)NS(=O)(=O)c1ccc2c(c1)CCC(=O)N2 (centres undefined)	Pf growth 48h inconclusive, Pf growth 96h 11.7µM
CCOC(=O)C1=C(C)N=c2s/c(=C\c3ccc(O)c([N+](=O)[O-])c3)c(=O)n2C1c1ccccc1OC (centres undefined)	Pf growth 48h inconclusive
CCN(CC)CCCn1c2c(c(SCC(=O)N3CCCc4ccccc43)nc1=O)CCC2	Pf growth 96h inconclusive (no result: CHX counter, LmPK inhibitor, Shiga inhibitor)
Cc1cccc(N(CC(=O)NCCC2=CCCCC2)S(C)(=O)=O)c1C	none (no result: Pf growth 96h)
FCCCOc1ccc(-c2nccc(-c3ccccn3)n2)cc1	CHX counter 20, Shiga inhibitor 35
O=C(c1ccccc1)n1ccc2ccccc21	CHX counter 31.3, Shiga inhibitor 136.6
Cc1cccc(C)c1OCc1nc2ccccc2[nH]1	Pf growth 96h inconclusive
COC(=O)c1ccccc1CSc1nsc(C)c1C#N	none
O=C(Nc1cccc(-c2nnco2)c1)c1cccs1	none
COc1ccc(/C=C2\CCC(C3CCCC3)C2=O)cc1 (centres undefined)	CHX counter 51, Shiga inhibitor 93, Pf growth 96h inconclusive
CCCCCC(=O)Nc1ccc2oc(-c3cccnc3)nc2c1	Pf growth 96h inconclusive
CCOC(=O)c1c(C)nc(C)c(C(=O)OCC)c1-c1cccnc1	Pf growth 96h inconclusive
